Data as given in PubChem BioAssay (NCI).
Compounds without any hit were thinned out: in the full panel of roughly 83,000, 20% have a hit.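 Activity criterion: percent growth below 10, measured after cells in 96-well plates were exposed to a single compound concentration for 48 hours.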 Values without a mark were called inactive. Active and inactive are the calls of the source.

What was measured:
Experiment in all cases: NCI-60 one-dose screen, 48 h (100 = growth as untreated, 0 = no growth, -100 = all killed)
Conditions in all cases: 10 µM unless noted
SR leukemia = system: SR leukemia
RPMI-8226 leukemia = system: RPMI-8226 leukemia
OVCAR-8 ovarian = system: OVCAR-8 ovarian
OVCAR-5 ovarian = system: OVCAR-5 ovarian
OVCAR-4 ovarian = system: OVCAR-4 ovarian
SK-OV-3 ovarian = system: SK-OV-3 ovarian
IGROV1 ovarian = system: IGROV1 ovarian
OVCAR-3 ovarian = system: OVCAR-3 ovarian
HS 578T breast = system: HS 578T breast
NCI/ADR-RES ovarian = system: NCI/ADR-RES ovarian
T-47D breast = system: T-47D breast
BT-549 breast = system: BT-549 breast
MDA-MB-435 melanoma = system: MDA-MB-435 melanoma
SW-620 colon = system: SW-620 colon
MCF7 breast = system: MCF7 breast
HCT-116 colon = system: HCT-116 colon
KM12 colon = system: KM12 colon
HCC-2998 colon = system: HCC-2998 colon

Compound	growth (SR leukemia)	growth (RPMI-8226 leukemia)	growth (OVCAR-8 ovarian)	growth (OVCAR-5 ovarian) [%]	growth (OVCAR-4 ovarian) [%]	growth (SK-OV-3 ovarian)	growth (IGROV1 ovarian)	growth (OVCAR-3 ovarian)	growth (HS 578T breast)	growth (NCI/ADR-RES ovarian)	growth (T-47D breast)	growth (BT-549 breast)	growth (MDA-MB-435 melanoma)	growth (SW-620 colon)	growth (MCF7 breast) [%]	growth (HCT-116 colon)	growth (KM12 colon)	growth (HCC-2998 colon)
CCOC(=O)n1ccn(C)c1=S	94.2%	103%	105%	102	110	85.3%	110%	106%	132%	107%	-28.3% (active)	98.7%	102%	111%	102	94.4%	101%	
Nc1[nH]n2cc(-c3ccccc3)nc2c1N=Nc1ccc(S(N)(=O)=O)cc1	13.3%	5.77% (active)	36.6%	65.4	36.9	13.3%	15.3%	46.8%	5.14% (active)	90%	42.8%	59.5%	28.9%	26.1%	45.5	22.6%	33.3%	45.5%
O=C1C(Cl)=C(NCCCCCCNC2=C(Cl)C(=O)c3ccccc3C2=O)C(=O)c2ccccc21	88%	85.2%	77.6%	110	22.5	98%	38.2%	47.3%	89.3%	93.5%	90.7%	91.2%	79.4%	73.3%	81.6	88%	98.1%	103%
N#Cc1c(-c2ccc(Cl)cc2)nc(NN2C(=O)c3ccccc3C2=O)nc1N1CCOCC1	84%	105%	102%	102	98.7	106%	109%	113%	101%	107%	94.7%	112%	106%	98.8%	101	99.5%	107%	111%
Cn1ccnc1C(=O)/C=C/c1ccc(C(=O)Nc2ccc(Cl)cc2)cc1	-8.67% (active)	-8.46% (active)	14.3%	12.6	18.1	42.2%	-22.4% (active)	-12.8% (active)	18.4%	5.79% (active)	9.37% (active)	-7.95% (active)	23.8%	-46.8% (active)	12.6	-49% (active)	-49.8% (active)	-10.1% (active)
COc1ccc(C(=O)c2cc3c(N)c(C(=O)Nc4ccc(C)cc4)sc3nc2C)cc1	18.1%	24.1%	22%	29.6	51.1	35.3%	28.6%	-5.4% (active)	-1.41% (active)	14.9%	46.6%	46.5%	-42.9% (active)	28.3%	18.8	16.2%	15.5%	13.9%
COC(=O)c1cc(N=C2NC(=O)/C(=C/C=C/c3ccccc3)S2)ccc1O	27.5%	18.8%	25.6%	71	58.9	33.3%	37.6%	18.7%	35.3%	5.59% (active)	32.8%	48.5%	-35.6% (active)	31.4%	17.9	18.2%	23.1%	49.1%
COc1cc(-c2cncn2-c2ccc(-c3nc4ccc(F)cc4s3)cc2)ccc1F	73%	53.6%	78.1%	75.7	85.6	106%	52.8%	97.5%	97.4%	80.3%	76.3%	85.3%	87.4%	54.3%	64.3	37.7%	81.7%	80.2%
C/C(=N\O)c1ccc(Cl)cc1	78.1%	107%	88.6%	118	109	108%	155%	113%	90.4%	108%	110%	96%	112%	99.9%	101	97.5%	118%	
O=C(/C=C/c1cn(-c2ccccc2)nc1-c1ccc(Cl)cc1)c1ccc(F)cc1	40.8%	67.5%	80.6%	99.3	71.9	82.6%	81.1%	78.8%	95.7%	69.8%	38.9%	96%	326%	75.4%	41.8	41.1%	63.8%	186%
Cn1cc(-c2ccc3nc(-c4ccc(CC(=O)ONc5cc(C(C)(C)C)on5)cc4)cnc3c2)cn1	15.5%	45.2%	33.7%	66.1	35.4	-17.1% (active)	10.3%	48%	31%	33.2%	24.2%	29.6%	34.4%	40.6%	53.1	16.7%	11%	41.8%
COc1ccc(-c2cc(-c3cccnc3)nc3sc4c(=O)[nH]c(-c5ccc(Cl)cc5)nc4c23)cc1OC	87.5%	88.8%	92.2%	98.2	87.9	95.2%	90.3%	102%	92%	98%	66.8%	91.1%	99.8%	92.2%	73.5	80.7%	99%	105%
COc1ccc(C/C(C)=C(/c2ccc(OCCN(C)C)cc2)c2ccc(OC(=O)NCc3ccccc3)cc2)cc1	-46% (active)	32.9%	77.4%	92	78.4	81.4%	85.3%	63.9%	56.2%	77.2%	51.7%	82.5%	74.4%	61.5%	21.2	52.1%	72.6%	66.6%
NC(=O)c1cccc(-n2ccc3cc(NC(=O)c4ccc(N5CCOCC5)c(C(F)(F)F)c4)ccc32)n1	26.5%	12.2%	31.9%	70.1	47	43.3%	74.8%	48.7%	14%	66.1%	3.32% (active)	45.3%	71.3%	68.2%	57.1	44.5%	33.3%	79.8%
Cc1ccc(-c2nc([P+](c3ccccc3)(c3ccccc3)c3ccccc3)c(S(=O)(=O)c3ccc(C)cc3)o2)cc1	-10.9% (active)	-28.2% (active)	8.26% (active)	25.1	14.2	64.8%	26.4%	0.238% (active)	-9.93% (active)	59.5%	18.6%	8.67% (active)	-2.81% (active)	-70.3% (active)	13.5	-68.6% (active)	18.8%	38.3%
O=C1/C(=C/c2ccccc2O)CC/C1=C\c1ccccc1O	8.12% (active)	-6.74% (active)	68.9%	126	63.4	102%	32.1%	30.9%	70.7%	72.7%	47.3%	2% (active)	26.4%	55.1%	24.3	16.7%	75.7%	104%
O=C1Nc2ccccc2/C1=C/c1nc2ccccc2c(=O)[nH]1	31%	85.9%	93.4%	125	94.5	96%	69.5%	90.9%	93.4%	97%	71.5%	95%	104%	102%	60.2	76.7%	96.4%	102%
